# According to the supplement of paper PMC10849652:
# Targets with a hit are over-represented here; the source holds about 8,800 in all. About 0.5% of all pairs of compound and target were hits. Unmarked numbers belong to inactive results.
# Tests used:
# Assay in all cases: log2 fold change, soluble protein after heating vs DMSO (PISA); higher = thermal stabilisation; K562 lysate, 10 uM; active = over 0.2 and 3.5 SD of the protein, either way, in both replicates (recomputed)
# [1] = compound: CS(=O)(=O)CCNCc1ccc(-c2ccc3ncnc(Nc4ccc(OCc5cccc(F)c5)c(Cl)c4)c3c2)o1 [lapatinib]
# Summary of the method: (§1)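 To prepare the extract, K562 pellets were dounce-homogenised in PBS pH 7.4 with 1 mM MgCl2, giving crude material at 1 mg/mL protein. This was treated with 10 μM compound for 30 min, then heated in aliquots for 3 min over 48°C-58°C before pooling and addition of NP-40 to 0.5% at 4°C. Centrifugation at 21,000xg for 90 min left soluble protein in the supernatant, which TMTpro 16plex LC-MS/MS quantified with equalised channel sums. Results are log-two fold changes in thermal stability compared with solvent controls, from duplicates.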
# [2] = compound: CS(=O)(=O)N1CCN(Cc2cc3nc(-c4cccc5[nH]ncc45)nc(N4CCOCC4)c3s2)CC1 [pictilisib]
# Summary of the method: as §1
# [3] = compound: C[C@H](C1=CC=C(C=C1)C(=O)NC2=C3C=CNC3=NC=C2)N
# Summary of the method: as §1
# [4] = compound: Cc1cc(Nc2cc(CN3CCOCC3)c3nc(C)c(Cc4ccc(Cl)cc4F)n3n2)n[nH]1 [gandotinib]
# Summary of the method: as §1
# [5] = compound: Cc1ccc(NC(=O)c2ccc(CN3CC[C@H](N(C)C)C3)c(C(F)(F)F)c2)cc1Nc1nccc(-c2cncnc2)n1 [bafetinib]
# Summary of the method: as §1
# [6] = compound: Cc1cccc(CC(=O)N2CCc3c2ccc(-c2cn(C)c4ncnc(N)c24)c3F)n1
# Summary of the method: as §1
# [7] = compound: Cc1cn(-c2cc(NC(=O)c3ccc(C)c(Nc4nccc(-c5cccnc5)n4)c3)cc(C(F)(F)F)c2)cn1 [nilotinib]
# Summary of the method: as §1
# [8] = compound: Cc1nc(Nc2n[nH]c3c2CN(C(=O)N[C@H](CN(C)C)c2ccccc2)C3(C)C)c2sccc2n1
# Summary of the method: as §1
# [9] = compound: Cc1ncc(-c2ccnc(Nc3ccc(S(C)(=O)=O)cc3)n2)n1C(C)C
# Summary of the method: as §1
# [10] = compound: Cn1cncc1[C@@](N)(c1ccc(Cl)cc1)c1ccc2c(c1)c(-c1cccc(Cl)c1)cc(=O)n2C [tipifarnib]
# Summary of the method: as §1
# [11] = compound: NC(=O)c1cnc(N[C@@H]2CCCC[C@@H]2N)nc1Nc1cccc(-n2nccn2)c1
# Summary of the method: as §1
# [12] = compound: C[C@@H](Oc1cc(-c2cnn(C3CCNCC3)c2)cnc1N)c1c(Cl)ccc(F)c1Cl [crizotinib]
# Summary of the method: as §1
# [13] = compound: C[C@H](Nc1ncnc2nc[nH]c12)c1cc2cccc(Cl)c2c(=O)n1-c1ccccc1 [duvelisib]
# Summary of the method: as §1
# [14] = compound: Cc1ccc(-n2nc(C(C)(C)C)cc2NC(=O)Nc2ccc(OCCN3CCOCC3)c3ccccc23)cc1 [doramapimod]
# Summary of the method: as §1
# [15] = compound: Cc1nc(Nc2ncc(C(=O)Nc3c(C)cccc3Cl)s2)cc(N2CCN(CCO)CC2)n1 [dasatinib]
# Summary of the method: as §1
# [16] = compound: Cn1cc(-c2ccc3c(c2)CCN3C(=O)Cc2cccc(C(F)(F)F)c2)c2c(N)ncnc21
# Summary of the method: as §1
# [17] = compound: Cn1cc(CNCC2CCN(c3ncc(C(=O)NO)cn3)CC2)c2ccccc21 [quisinostat]
# Summary of the method: as §1
# [18] = compound: NC(=O)Nc1cc(-c2cccc(F)c2)sc1C(=O)N[C@H]1CCCNC1
# Summary of the method: as §1
# [19] = compound: NC1(c2ccc(-c3nc4ccn5c(=O)[nH]nc5c4cc3-c3ccccc3)cc2)CCC1
# Summary of the method: as §1
# [20] = compound: Cc1cc(Nc2cc(N3CCN(C)CC3)nc(Sc3ccc(NC(=O)C4CC4)cc3)n2)n[nH]1 [tozasertib]
# Summary of the method: as §1
# UniProt Q3L8U1, sequence (Q3L8U1 whole entry, looked up): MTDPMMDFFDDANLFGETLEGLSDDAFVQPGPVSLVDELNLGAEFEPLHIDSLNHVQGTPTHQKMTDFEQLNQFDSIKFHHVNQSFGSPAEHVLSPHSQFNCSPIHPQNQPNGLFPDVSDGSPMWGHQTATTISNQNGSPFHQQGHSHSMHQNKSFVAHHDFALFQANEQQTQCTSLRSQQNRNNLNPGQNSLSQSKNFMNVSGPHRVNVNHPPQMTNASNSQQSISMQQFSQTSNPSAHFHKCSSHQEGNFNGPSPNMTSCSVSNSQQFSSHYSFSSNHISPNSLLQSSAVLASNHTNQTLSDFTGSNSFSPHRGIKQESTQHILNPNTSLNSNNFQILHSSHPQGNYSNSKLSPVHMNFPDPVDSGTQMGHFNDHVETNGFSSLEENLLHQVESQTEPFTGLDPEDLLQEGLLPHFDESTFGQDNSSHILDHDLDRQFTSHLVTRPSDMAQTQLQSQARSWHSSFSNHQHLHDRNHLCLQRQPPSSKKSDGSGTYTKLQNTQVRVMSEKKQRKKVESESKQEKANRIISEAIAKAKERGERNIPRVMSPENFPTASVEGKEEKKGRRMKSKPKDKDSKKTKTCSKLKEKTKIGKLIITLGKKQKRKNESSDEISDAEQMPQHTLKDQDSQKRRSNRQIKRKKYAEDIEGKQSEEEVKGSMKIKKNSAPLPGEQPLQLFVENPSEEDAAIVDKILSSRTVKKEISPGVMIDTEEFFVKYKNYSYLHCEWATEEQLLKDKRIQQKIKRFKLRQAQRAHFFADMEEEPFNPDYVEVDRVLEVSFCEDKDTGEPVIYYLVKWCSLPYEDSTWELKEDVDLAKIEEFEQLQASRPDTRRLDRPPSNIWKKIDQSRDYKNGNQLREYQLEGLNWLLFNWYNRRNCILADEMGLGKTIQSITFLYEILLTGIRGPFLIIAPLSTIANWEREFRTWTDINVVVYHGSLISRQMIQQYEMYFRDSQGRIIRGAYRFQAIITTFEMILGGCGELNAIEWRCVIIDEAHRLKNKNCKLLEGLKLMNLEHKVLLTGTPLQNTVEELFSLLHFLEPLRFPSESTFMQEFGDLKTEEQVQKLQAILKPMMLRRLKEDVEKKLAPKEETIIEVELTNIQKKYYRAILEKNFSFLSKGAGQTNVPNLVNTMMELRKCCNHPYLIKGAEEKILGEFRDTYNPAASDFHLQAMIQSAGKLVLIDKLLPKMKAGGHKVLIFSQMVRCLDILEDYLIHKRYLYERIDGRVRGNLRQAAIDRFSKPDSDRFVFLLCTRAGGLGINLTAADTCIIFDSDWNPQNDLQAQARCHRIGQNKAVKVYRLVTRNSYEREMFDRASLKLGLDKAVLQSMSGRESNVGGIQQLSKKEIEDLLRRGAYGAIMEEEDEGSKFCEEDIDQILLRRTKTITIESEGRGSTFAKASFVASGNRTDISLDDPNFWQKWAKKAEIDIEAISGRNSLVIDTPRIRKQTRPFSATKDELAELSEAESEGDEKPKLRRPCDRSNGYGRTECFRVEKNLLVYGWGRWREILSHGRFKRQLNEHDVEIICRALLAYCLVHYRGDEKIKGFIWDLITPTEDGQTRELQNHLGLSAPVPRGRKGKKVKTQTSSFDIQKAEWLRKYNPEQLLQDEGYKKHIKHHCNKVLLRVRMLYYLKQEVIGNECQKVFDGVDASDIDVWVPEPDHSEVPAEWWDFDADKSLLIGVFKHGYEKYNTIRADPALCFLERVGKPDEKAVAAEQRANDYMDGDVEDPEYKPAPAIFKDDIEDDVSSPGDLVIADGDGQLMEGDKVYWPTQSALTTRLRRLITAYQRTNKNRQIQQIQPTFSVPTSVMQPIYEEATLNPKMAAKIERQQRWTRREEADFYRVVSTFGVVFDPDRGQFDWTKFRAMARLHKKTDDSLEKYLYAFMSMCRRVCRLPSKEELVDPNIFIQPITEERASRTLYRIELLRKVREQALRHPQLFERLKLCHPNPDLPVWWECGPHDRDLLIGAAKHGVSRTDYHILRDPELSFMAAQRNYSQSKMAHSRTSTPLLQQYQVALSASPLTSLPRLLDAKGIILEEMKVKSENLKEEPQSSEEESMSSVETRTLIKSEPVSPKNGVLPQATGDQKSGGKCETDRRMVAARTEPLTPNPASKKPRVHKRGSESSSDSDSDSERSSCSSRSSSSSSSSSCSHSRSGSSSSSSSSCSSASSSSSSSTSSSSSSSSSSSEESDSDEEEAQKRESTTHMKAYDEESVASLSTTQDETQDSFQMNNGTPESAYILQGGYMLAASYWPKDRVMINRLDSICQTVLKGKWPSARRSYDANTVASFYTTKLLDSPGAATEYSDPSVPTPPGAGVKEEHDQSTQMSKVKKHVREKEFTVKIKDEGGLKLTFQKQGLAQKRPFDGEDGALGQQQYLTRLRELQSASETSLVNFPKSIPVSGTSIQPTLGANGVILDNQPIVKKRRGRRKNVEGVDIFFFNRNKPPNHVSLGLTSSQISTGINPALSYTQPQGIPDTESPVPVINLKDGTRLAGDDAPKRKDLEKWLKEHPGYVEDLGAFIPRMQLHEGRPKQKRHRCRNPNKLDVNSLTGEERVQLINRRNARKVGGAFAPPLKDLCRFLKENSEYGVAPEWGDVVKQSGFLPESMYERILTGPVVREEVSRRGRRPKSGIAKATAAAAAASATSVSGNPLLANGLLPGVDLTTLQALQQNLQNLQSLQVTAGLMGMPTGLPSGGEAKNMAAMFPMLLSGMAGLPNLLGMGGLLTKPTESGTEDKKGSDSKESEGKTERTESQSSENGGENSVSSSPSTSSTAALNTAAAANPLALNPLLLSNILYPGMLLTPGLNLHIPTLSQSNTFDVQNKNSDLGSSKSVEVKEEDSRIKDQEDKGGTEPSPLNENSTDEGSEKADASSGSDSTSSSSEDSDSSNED
# UniProt P0DMB2, sequence (P0DMB2 whole entry, looked up): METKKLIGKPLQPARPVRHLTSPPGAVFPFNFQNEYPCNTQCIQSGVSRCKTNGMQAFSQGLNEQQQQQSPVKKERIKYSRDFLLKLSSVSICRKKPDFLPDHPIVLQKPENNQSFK
# UniProt P13994, sequence (P13994 whole entry, looked up): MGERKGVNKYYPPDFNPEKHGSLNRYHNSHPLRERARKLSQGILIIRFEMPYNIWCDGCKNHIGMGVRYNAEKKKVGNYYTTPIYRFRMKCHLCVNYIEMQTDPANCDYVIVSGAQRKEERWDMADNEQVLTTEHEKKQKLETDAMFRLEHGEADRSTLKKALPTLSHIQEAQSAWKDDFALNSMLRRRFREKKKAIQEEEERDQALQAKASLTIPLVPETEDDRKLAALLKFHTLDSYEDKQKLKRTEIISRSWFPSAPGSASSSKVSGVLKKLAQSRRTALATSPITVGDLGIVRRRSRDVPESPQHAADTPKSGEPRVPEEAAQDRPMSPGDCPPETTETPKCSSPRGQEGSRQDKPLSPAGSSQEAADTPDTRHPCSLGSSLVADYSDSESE
Target,log2 fold change [1],log2 fold change [2],log2 fold change [3],log2 fold change [4],log2 fold change [5],log2 fold change [6],log2 fold change [7],log2 fold change [8],log2 fold change [9],log2 fold change [10],log2 fold change [11],log2 fold change [12],log2 fold change [13],log2 fold change [14],log2 fold change [15],log2 fold change [16],log2 fold change [17],log2 fold change [18],log2 fold change [19],log2 fold change [20]
CARHSP1 (UniProt H3BNU9),-0.101,-0.186,0.16,-0.329,0,0.341,-0.196,0.149,0.238,0.108,-0.059,,,,,,,,,
C8orf88 (UniProt P0DMB2),,0.028,0.054,-0.017,-0.016,-0.095,,,,,,0.038,0.058,-0.004,0.07,-0.134,-0.042,-0.011,0.084,
CHD9 (UniProt Q3L8U1),,,1.37 (active),-0.111,,-0.27,0.209,0.125,-0.279,-0.017,,0.055,0.106,-0.057,-0.124,-0.109,-0.029,0,0.032,
CCDC130 (UniProt P13994),,-0.003,,,-0.119,,,,,,,-0.689,,0.617,,,-0.583,-0.183,0.259,0.055
